Screening data deposited in PubChem BioAssay by National Center for Advancing Translational Sciences (NCATS).
VDR inhibitor – Inhibitors of the vitamin D receptor (VDR): qHTS; 400,000 tested, 0.93% active; Potency, µM, inactives show max response, negative = inhibition, actives largely listed as inhibitors; Vitamin D3 receptor (Homo sapiens), P11473; VDR-SRC2-3 peptide fluorescence polarization, 2 h
Target sequence (P11473 whole entry, looked up): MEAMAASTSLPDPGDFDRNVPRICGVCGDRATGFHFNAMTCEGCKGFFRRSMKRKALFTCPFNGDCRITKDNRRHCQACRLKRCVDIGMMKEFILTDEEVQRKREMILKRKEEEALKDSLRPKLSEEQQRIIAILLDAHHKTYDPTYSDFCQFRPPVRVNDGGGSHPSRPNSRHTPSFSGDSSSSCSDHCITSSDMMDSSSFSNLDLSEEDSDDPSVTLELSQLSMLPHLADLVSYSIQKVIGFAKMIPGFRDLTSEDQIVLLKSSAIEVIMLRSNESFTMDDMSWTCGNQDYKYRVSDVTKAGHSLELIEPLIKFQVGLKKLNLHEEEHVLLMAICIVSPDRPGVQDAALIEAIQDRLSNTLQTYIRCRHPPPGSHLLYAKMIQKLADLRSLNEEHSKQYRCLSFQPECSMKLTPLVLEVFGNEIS
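VDR–SRC2-3 interaction, FP format. Cmpds 23 nl via pintool, brief spin, 2 h ambient incubation.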
ALOX12 inh – Primary qHTS assay for inhibitors of human arachidonate 12S-lipoxygenase (ALOX12): Round 2; Polyunsaturated fatty acid lipoxygenase ALOX12 (Homo sapiens), P18054; purified 12hLO, xylenol orange hydroperoxide absorbance; Potency, µM (series often up to 108 µM), for the others: at the highest dose activity change, negative = inhibition, hits mostly inhibitors; 580,000 tested, 1.1% active
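Purified human 12hLO at 150 nM in 25 mM Hepes, 0.01% Triton X-100, pH 7.0, preincubated 15 min at room temperature with compound. Reaction started with 40 uM arachidonic acid, 30 min at room temperature. Hydroperoxide measured by Fe-xylenol orange, 573/405 nm absorbance ratio.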
PLK1 PBD block – qHTS for Inhibitors of PLK1-PDB (polo-like kinase 1 - polo-box domain): Primary Screen. Serine/threonine-protein kinase PLK1 (Homo sapiens), P53350. Plk1 PBD binding of FITC phosphopeptide, fluorescence polarization. Potency, µM, without a hit: max response, negative = inhibition, hits mostly inhibitors. 360,000 tested, 2.8% active; further: series mostly up to about 57 µM; nearly all actives have a fitted effect of over 65% in size
KAT2A inh – qHTS Assay for Inhibitors of GCN5L2. 390,000 tested, 0.21% active. GCN5L2 HAT assay, ThioGlo1 CoA-SH fluorescence. Potency, µM (highest dose often 58.9 µM), without a hit: at the highest dose activity change, negative = inhibition, hits mostly inhibitors. Histone acetyltransferase KAT2A (Homo sapiens), Q92830. AID 504327, 2011
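Preincubate 20nM GCN5L2 with compound 15 min, RT → add 50uM ThioGlo1 + 75uM H3(1-25) + 70uM acetyl-CoA → read fluorescence 0 and 20 min. Primary qHTS; fluorescent artifacts likely.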
The depositor's hits bear a star; i = inactive; ? = inconclusive; . = not tested or not shown; [ ] = remark or other dose. In the library only some 3% were active in any assay of this set; here they are far more common. The call rests on the fitted dose curve; in most records, active means well fitted curve in the direction sought with a large enough effect; inconclusive means small, poorly fitted or top-dose-only effect, or another doubt; inactive means no such curve, though single readings can be large; an effect the other way counts as inactive or inconclusive. On the % scale 0 is the no-effect control and ±100 the full control effect; potency means the concentration at half of the fitted maximal effect.

SMILES	VDR inhibitor	ALOX12 inh	PLK1 PBD block	KAT2A inh
COc1ccc(Cc2c(-c3ccco3)nc3c(C)cc(Br)cn23)c(C)c1	.	?	-9%	.
C=CCN1C(=O)/C(=C\c2ccco2)C(C(=O)OC)=C1C	9%	-6%	2%	-8%
CN(C1CCCCC1)S(=O)(=O)c1ccc(C(=O)Nc2sc3c(c2C(N)=O)CC(C)(C)NC3(C)C)cc1	-2%	-20%	34µM*	-2%
Fc1cccc(CSc2nnc(-c3c[nH]c4ccccc34)n2C2CC2)c1F	.	-7%	.	.
Cc1ccccc1C(=O)N1CCC(N2CCCCCC2=O)CC1	.	89µM*	.	.
NCc1oc(-c2ccccc2)cc1C(=O)O	10%	10µM*	-12%	-6%
Cc1cc(NC(=S)Nc2ccc(C)c(Cl)c2)n[nH]1	?	14µM*	-17%	-1%
c1ccc(Nc2nc(CSc3nnnn3C3CCCC3)cs2)cc1	.	-14%	.	.
COc1ccc(C(C)(C)C)cc1NC(=O)COC(=O)c1ccc([N+](=O)[O-])o1	-27%	-24%	30µM*	-3%
CCCN1CCN(C(=S)Nc2ccc(S(N)(=O)=O)cc2)CC1	-10%	-5%	-24%	-1%
O=C(NC1CCC(c2ccccc2)CC1)c1n[nH]c(=O)c2ccccc12 (stereo unspecified)	.	-20%	.	.
CCOC(=O)c1c(CN(C)C)n(C)c2c(O)c(N=NC(N)=O)c3ccc(Br)cc3c12	?	?	21µM*	4%
N#CC1=C(S)N(c2ccccc2)C(c2ccc(-c3cccc(Cl)c3)o2)NC1=O (stereo unspecified)	?	-9%	24µM*	-11%
CC(Cn1cccn1)NC(=O)N1CCN(Cc2cccs2)CC1 (stereo unspecified)	.	23%	.	.
O=C(NNC(=S)Nc1ccc(Cl)cc1)c1ccccc1	26%	i	-26%	-2%
CCOC(=O)CSc1nc(-c2cccc(C)c2)nc2c1COC(C)(C)C2	.	-2%	.	.
CC1CCN(C(CNC(=O)c2ccccc2SC(F)F)c2cccs2)CC1 (stereo unspecified)	.	32µM*	.	.
Cc1ccc(-c2cc(C(=O)OC(C)C(N)=O)c3ccccc3n2)cc1 (stereo unspecified)	.	-5%	.	.
CC(=O)CSc1ncnc2c1cnn2-c1ccccc1	?	1%	24µM*	-15%
O=C(CCCn1nnc2ccccc2c1=O)N[C@H](C(=O)O)c1ccccc1	-2%	-15%	-5%	-2%
CC(=O)c1cccc(NC(=O)c2sc3nc4n(c(=O)c3c2C)CCCC4)c1	-22%	-2%	24µM*	0%
COC(=O)N(C)CC(=O)NCc1ccccc1	.	-55%	.	.
CCCOc1ccc(/C=C/C(=O)NC2CCCCC2)cc1OC	0%	6%	10%	-6%
CC(C)(C)NC(=O)N1CCCCCCNC(=O)[C@@H]2C[C@@H](c3nc(-c4cccnc4)no3)C[C@@H]21	.	32%	.	.
CC1(C)CC(=O)C(C(C#Cc2ccccc2)C2=C(O)CC(C)(C)CC2=O)=C(O)C1	22µM*	?	4.2µM*	-5%
SMILES	VDR inhibitor	ALOX12 inh	PLK1 PBD block	KAT2A inh
O=C(/C=C/c1cccs1)c1ccc(N2CCOCC2)cc1	-9%	-11%	1%	-13%
O=C1CO[C@H]2CN(c3ncccn3)C[C@H]2N1CC1CCCCC1	.	28µM*	.	.
COc1ccc(Cl)cc1-n1nnc(-c2nc(-c3cc(OC)c(OC)c(OC)c3)no2)c1C	.	2%	.	.
O=C(c1n[nH]c(=O)c2ccccc12)N1CCN(S(=O)(=O)c2ccc3ccccc3c2)CC1	.	54%	.	.
O=C(O)CC(CNS(=O)(=O)c1ccc(I)cc1)c1ccccc1 (stereo unspecified)	.	10%	.	.
C=CCCC(CN1CCCC1)Oc1ccc(C(=O)N2CCCC2)cn1 (stereo unspecified)	.	17%	.	.
CC(=O)Nc1cccc(C(=O)NC2CCCN(c3cc(-c4ccc(Cl)cc4)[nH]n3)C2)c1 (stereo unspecified)	.	5%	.	.
CC(=O)OCC1=C(C(=O)O)N2C(=O)C(NC(=O)COc3ccc(F)cc3)C2SC1 (stereo unspecified)	7%	?	?	-13%
CCc1nc2sc3c(NC4CCCCC4)ncnc3c2c2c1COC(C)(C)C2	.	-2%	.	.
CC1C[N+](=C2C=C(N3CCOCC3)CC(C)(C)C2)CC(C)O1 (stereo unspecified)	0%	28µM*	?	-2%
